Screen size: about 420,000 compounds; about 64,000 (15%) were called active. Roughly 27% stayed inconclusive and do not appear here. The call rests on the fitted dose curve; in most records, active means well fitted inhibition curve with a large enough effect; inconclusive means small, poorly fitted or top-dose-only effect; inactive means flat fitted curve, though single readings scatter. Only a sample is shown. Entries that show only a call come without a potency.

The source of these data is PubChem BioAssay AID686978 (National Center for Advancing Translational Sciences (NCATS), 2013).
Potency means the concentration at half of the fitted maximal effect.

The nature of the test: qHTS for Inhibitors of human tyrosyl-DNA phosphodiesterase 1 (TDP1): qHTS in cells in absence of CPT. Further: nearly all actives have a fitted effect of over 55% in size. Particulars: DT40 Tdp1-/- hTDP1 cells, no CPT, ATP luminescence, 48 h; activity change, negative = growth inhibition: at 46.2 µM (top of the series). The method in brief: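 Seeded 400 DT40-hTDP1 cells/well (vehicle DMSO, no 20 nM CPT); pinned compounds; ≥48 hr at 37 °C; CellTiter-Glo luminescence as viability measure.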
(In general: Quantitative high-throughput screening tests each substance at several concentrations.)
With `O=C(O)C1CCN(c2ncnc3ccc(-c4ccccc4C(F)(F)F)cc23)CC1`, the Potency result is “inactive”. Next, `CCCCCCCCCCCCCCCC(=O)OC/C=C(C)/C=C/C=C(C)/C=C/C1=C(C)CCCC1(C)C`: “inactive”; `C=CCOc1ccc(C2/C(=C(\O)c3c(C)[nH]c(C(=O)OC)c3C)C(=O)C(=O)N2CCN(C)C)cc1` (stereo not given): “inactive”.

As to `CS(=O)(=O)N(Cc1ccccc1Cl)c1ccc(C(=O)NCc2cccnc2)cc1`, the Potency is 14.6 µM (active).

Take `Cc1cccc(NC(=S)N2CCCC(c3nc4ccccc4[nH]3)C2)c1` (stereo not given): the Potency entry is “inactive”.

For `CC(C)N(C(=O)CSc1nnc(NC2CC2)s1)c1ccccc1`, the Potency result is “inactive”. For the compound `CC(=O)Nc1ccc(OC(=O)COc2ccc(Br)cc2)cc1`, the Potency entry was “inactive”. Next, `N/C(=N\OC(=O)/C=C/c1ccccc1)c1ccc(Br)cc1`: “inactive”. Next, `O=S(=O)(c1ccc2nc(NCc3ccccc3Cl)ccc2c1)N1CCCCC1`: 10.3 µM (active); `COc1ccc(Cn2c(=O)cc(C)[nH]c2=S)cc1`: “inactive”. Next, `COc1ccc(-n2c(SCC(=O)OC(C)C)nnc2-c2ccccn2)cc1`: “inactive”.

In the case of `COc1ccc(CNC(=O)c2nnn(CC(=O)Nc3cc(C)cc(C)c3)c2N)cc1`, the Potency result is “inactive”.

For the compound `CCOc1ccccc1NC(=O)Cn1c(=O)n(Cc2ccccc2)c(=O)c2c(C)c(C(=O)N(C)C)sc21`, the Potency entry was “inactive”.

In the case of `Cc1ccc(N2CC(C(=O)NCCS(=O)(=O)N3CCN(c4ccccc4)CC3)CC2=O)cc1` (stereo not given), the Potency result is “inactive”. Next, `COc1ccc(NC(=O)c2oc3ccc(S(=O)(=O)N4CCOCC4)cc3c2C)cc1`: 10.3 µM (active); `Cn1c(SCC(=O)N2CCOCC2)nnc1-c1ccc(NC(=O)c2ccccc2F)cc1`: “inactive”. Next, `O=C(c1ccccc1)c1cccn1CC(=O)N1CCN(c2ccc(F)cc2)CC1`: “inactive”; `Cc1ccc(C(=O)O)cc1N1C(=O)CCCC1=O`: “inactive”.

With `CCCC(C)c1nnc(NC(=O)C2CC(=O)N(c3ccc(OCC)cc3)C2)s1` (stereo not given), the Potency result was “inactive”. For `O=C(Nc1ccccc1C(F)(F)F)c1nc(S(=O)(=O)Cc2ccccc2F)ncc1Cl`, the Potency was 0.708 µM (active). Next, `O/N=C(\c1ccc2c(c1)OCCO2)C1CCCCC1`: “inactive”; `Cc1cc(C(=O)OCC(=O)Nc2ccccc2Cl)c(C)o1`: “inactive”; `Cc1nn(-c2ccccc2)c(C)c1NC(=O)COC(=O)c1cc(Cl)ccc1O`: “inactive”. Next, `Cn1cnc(C(F)(F)F)c1-c1ccc([N+](=O)[O-])cc1`: “inactive”. Regarding `Cc1ccc(SCCC(=O)Nc2cc(C)on2)cc1`, the Potency entry is “inactive”. Next, `NS(=O)(=O)c1ccc(CNC(=O)c2cccc(S(=O)(=O)N3CCc4ccccc43)c2)cc1`: 9.2 µM (active); `CNC(=O)N1c2ccccc2C=Cc2ccccc21`: “inactive”. Next, `CCOc1cccc(C(=O)Nc2nnc(-c3cccs3)s2)c1`: “inactive”; `CCCCOc1ccc(C(=O)NO)cc1`: 15.8 µM (active); `Cc1cc(C)cc(N)c1`: “inactive”. Next, `OC(COc1cccc(OCC(O)CN2CCCC2)c1)CN1CCCC1` (stereo not given): “inactive”. As for `COc1cc2cc(C(=O)N/N=C/c3cccc(OC)c3OC)[nH]c2cc1OC`, the Potency is 13 µM (active).

Turning to `Cc1cc(N2C(=O)C(=O)/C(=C(/O)c3ccc(Cl)cc3)C2c2cccc(Br)c2)no1` (stereo not given), the Potency entry was “inactive”. Next, `COc1cccc(NC(=O)CN2CCN(CC(=O)Nc3ccccc3Cl)CC2)c1`: “inactive”.

As for `COc1ccc(C(=O)/C=C/c2cccnc2)c(OC)c1`, the Potency was 18.4 µM (active). Next, `Cc1cc(=O)[nH]c(=S)[nH]1`: “inactive”; `C/C(O)=C\c1nc(=O)c2c(C)cc(C)nc2n1-c1ccccc1`: “inactive”. `Cc1ccsc1C(=O)NNC(=O)COc1ccc(Br)cc1`: the Potency result is “inactive”. Next, `CC1CN(C(=S)Nc2cccc(F)c2)CC(C)O1` (stereo not given): “inactive”; `Cc1cccc(N(CC(O)CN(C)C)S(=O)(=O)c2ccccc2)c1` (stereo not given): “inactive”. Next, `CC1(c2ccc(Cl)cc2Cl)NC(=O)N(CC(=O)Nc2cccnc2Cl)C1=O` (stereo not given): “inactive”; `CCN(CC)CCN(C(=O)c1ccc(S(=O)(=O)N2CCOCC2)cc1)c1nc2cc3c(cc2s1)OCCO3`: “inactive”. For `O=C1CCC(C(=O)N2CCCCO2)CN1Cc1cccc(C(F)(F)F)c1` (stereo not given), the Potency result is “inactive”.

`CC(C)CCOc1ccc(C(=O)C[N+]2(C)CCOCC2)cc1`: the Potency is 18.4 µM (active). With `CC(Sc1nncn1C)C(=O)NCCC1=CCCCC1` (stereo not given), the Potency entry is “inactive”. Next, `CC(C)(C)c1ccc(C(=O)NCCC(=O)NCc2ccco2)cc1`: “inactive”. With `Oc1[nH]c2ccc(Br)cc2c1N=Nc1nn[nH]n1`, the Potency result was “inactive”. Next, `Cn1nc(-c2ccccc2)c2cc([N+](=O)[O-])ccc21`: “inactive”; `Cc1cc(=O)n2nc(N3CCCC(C(=O)N4CCN(C)CC4)C3)sc2n1` (stereo not given): “inactive”. Next, `CCOc1cccc(C(=O)Nc2cccnc2)c1`: “inactive”; `CCc1cccc(NC(=O)C2CCCN(S(=O)(=O)c3ccc4[nH]c(=O)ccc4c3)C2)c1` (stereo not given): “inactive”.

On to `CN1CCN(c2cc(=O)n(-c3ccc(Cl)cc3)c(=O)[nH]2)CC1`, for which the Potency entry is “inactive”. Next, `Cc1ccccc1Nc1nn2c(=O)c3ccc(C(=O)NCCc4ccc(Cl)cc4)cc3nc2s1`: 14.6 µM (active). Next, `COc1cc2c(C(=O)O)c(C)n(C)c2c2ccccc12`: “inactive”. For `NC(=O)CC[C@@H]1NC(=O)[C@@H]2CCCN2C(=O)c2cc([N+](=O)[O-])cc(F)c2NCCC[C@@H](C(N)=O)NC1=O`, the Potency result is “inactive”. With `Cc1cccc(COc2ccccc2/C=N/Nc2ccc([N+](=O)[O-])cc2)c1`, the Potency is 20.6 µM (active). Next, `Cc1ccc(NC(=O)COc2ccc(/C=N\NC(=O)c3cccnc3)cc2)cc1C`: “inactive”; `CN1CCN(c2ncncc2-c2ccc(C(=O)N(C)C)cc2)CC1`: “inactive”; `CC1CCN(C(=O)/C(=C\c2ccccc2)NC(=O)c2ccccc2)CC1`: “inactive”. As to `CC1CC(c2ccccc2)n2nc(NC(=O)c3cccs3)nc2N1` (stereo not given), the Potency entry is “inactive”.

Regarding `O=C(O)c1ccccc1N=N/C(=N/Nc1cc(S(=O)(=O)O)ccc1O)c1ccccc1`, the Potency result is “inactive”. Consider `COCCNC(=O)C1CCN(S(=O)(=O)c2ccc3c(c2)OCCO3)CC1`, for which the Potency result is “inactive”. As for `Cc1ccc(NC(=O)COC(=O)CN2CCSC2=O)cc1F`, the Potency result is “inactive”. `CC(=O)NC(CC(=O)Nc1nccs1)c1ccccc1` (stereo not given): the Potency result was “inactive”. Next, `Cc1ccc(C=O)cc1Cl`: “inactive”. Next, `Cc1ccc(S(=O)(=O)CC(=O)Nc2nnc(C)s2)cc1`: “inactive”; `COc1ccc(OCC(=O)N2CCOCC2)cc1`: “inactive”; `COCCN(Cc1nc(-c2ccc(C(F)(F)F)cc2)no1)C(C)C`: “inactive”. Next, `COc1ccc(-c2cc(C)nc3nc(N)nn23)cc1`: “inactive”; `CC/C(O)=C1\C(=O)CC(C)(C)CC1=NCCc1nc2ccccc2[nH]1`: 20.6 µM (active).

For the compound `NC(=O)COC(=O)c1sc2cc(F)ccc2c1Cl`, the Potency entry was “inactive”. Next, `CSc1nn(Cc2cccc(C)c2)c(N)c1S(=O)(=O)c1ccccc1`: 18.4 µM (active); `CN(CC(=O)NCc1ccc2c(c1)OCO2)CC(=O)Nc1ccc(F)c(F)c1F`: “inactive”; `Cc1cc(C)cc(-c2nnc(SCC(=O)NC3CC3)o2)c1`: “inactive”.

Turning to `CCOC(=O)N1CCC(NC(=O)c2ccc3nc(N4CCOCC4)sc3c2)CC1`, the Potency result was “inactive”. Next, `Cc1ccc(NC(=O)C(=O)NCC(c2cccnc2)N2CCOCC2)cc1` (stereo not given): “inactive”. Next, `Cc1nc(NCc2ccccc2)c(C(N)=O)c2c1COC(C)(C)C2`: “inactive”; `CCc1ccc(NC(=O)CN2CCC(C(=O)c3ccc(OC)cc3)CC2)cc1`: 23.1 µM (active); `CCC1(C2CCN(C(=O)c3cccc(F)c3F)CC2)NC(=O)N(CCc2scnc2C)C1=O` (stereo not given): “inactive”.

In the case of `O=C(Nc1cccc(S(=O)(=O)N2CCCCC2)c1)c1cncc(Br)c1`, the Potency was 18.4 µM (active). Next, `CNc1ccc([N+](=O)[O-])cc1C(=O)O`: “inactive”. For the compound `CC(C)CN(C(=O)CSc1nncn1C)C1CCS(=O)(=O)C1` (stereo not given), the Potency entry was “inactive”. Next, `CNCC(O)c1ccc(O)c(O)c1` (stereo not given): “inactive”. Next, `Cc1ccc(-c2csc(NC(=O)Cn3[nH]c(=O)c4ccccc4c3=O)n2)cc1`: 16.4 µM (active); `COc1ccc(CNC(=O)c2ccc3c(c2)nc2n3CCOC2)c(OC)c1`: “inactive”; `COc1ccc(-c2noc(CSc3ccc(C)cc3)n2)cc1`: “inactive”. Next, `O=C1C=C(c2ccnc3cc(Cl)ccc23)C[C@@H](c2ccc3c(c2)OCO3)C1`: 16.4 µM (active); `O=c1cc(-c2ccccc2)[nH]c2cc(F)ccc12`: 1.03 µM (active). As to `CCN(CC)CCCNC(=O)c1cn(C)c2ccc(S(=O)(=O)N(C)C3CCCCC3)cc2c1=O`, the Potency result is “inactive”. On to `CN(C)S(=O)(=O)c1ccc(Cl)c(NC(=O)COC(=O)CC(NC(N)=O)c2ccc(Cl)cc2)c1` (stereo not given), for which the Potency result was “inactive”. Next, `O=C(c1ccco1)N1CCC[C@@]2(CCN(Cc3nccs3)C2)C1`: “inactive”; `CCc1nnc(NC(=O)CSc2nnnn2-c2cccc(C(C)=O)c2)s1`: “inactive”. Next, `O=C(C1CC(=O)N(C2CCCCC2)C1)N1CCN(c2ccccc2)CC1` (stereo not given): “inactive”. Next, `Clc1ccc(C[n+]2cc(-c3ccccc3)n3c2CCC3)cc1`: 5.17 µM (active).

Turning to `COc1cccc(CNC(C)C(=O)Nc2ccc(S(=O)(=O)N3CCCC3)cc2)c1` (stereo not given), the Potency result is “inactive”. Next, `Cc1c(Cl)cccc1NC(=O)CCS(=O)(=O)c1ccc2c(c1)oc(=O)n2C`: “inactive”; `CCCc1cc(=O)oc2c(C)c(OCC(=O)N3CCC(C(=O)O)CC3)ccc12`: “inactive”; `O=C(CSCc1ccc(Cl)cc1)N1CCCCC1`: 16.4 µM (active). As to `O=C(Nc1ccccc1F)c1ccc(S(=O)(=O)N2CCCCCC2)cc1`, the Potency entry was “inactive”.

`CCOC(=O)NN1C(=O)c2ccccc2NC1c1ccccc1O` (stereo not given): the Potency was 23.1 µM (active).
